Growth data for eight molecules are collected here from PubChem BioAssay (NCI).

The structures appear in SMILES notation. Compounds without any hit were thinned out: in the full panel of roughly 83,000, 20% have a hit.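 Treatment: one concentration, 48 hours, 96-well format. Scoring: percent growth, with anything below 10 considered active.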 A number with no mark means an inactive call. Active and inactive are the calls of the source.

Holding throughout (assay): NCI-60 one-dose screen, 48 h (100 = growth as untreated, 0 = no growth, -100 = all killed)
The test system of one assay is HCT-15 colon. The conditions noted are these: 10 µM unless noted.
A further assay relates to HT29 colon. The conditions noted are these: 10 µM unless noted.
The subject of another assay is SNB-75 CNS. The conditions noted are these: 10 µM unless noted.
The subject of the next assay is SNB-19 CNS. The following applies: 10 µM unless noted.
For the next assay, the system named is U251 CNS. The following applies: 10 µM unless noted.
The next assay concerns PC-3 prostate. The conditions noted are these: 10 µM unless noted.
A further assay relates to SK-MEL-5 melanoma. The following applies: 10 µM unless noted.
The subject of another assay is UACC-62 melanoma. The following applies: 10 µM unless noted.
The next assay deals with LOX IMVI melanoma. The conditions noted are these: 10 µM unless noted.
A further assay relates to SK-MEL-28 melanoma. The following applies: 10 µM unless noted.
A further assay deals with SK-MEL-2 melanoma. The conditions noted are these: 10 µM unless noted.
A further assay deals with EKVX NSCLC. The conditions noted are these: 10 µM.
The test system of another assay is UO-31 renal. The conditions noted are these: 10 µM unless noted.
The test system of the next assay is TK-10 renal. The conditions noted are these: 10 µM unless noted.
Another assay concerns ACHN renal. The following applies: 10 µM unless noted.
A further assay relates to CCRF-CEM leukemia. The following applies: 10 µM.
The test system of the next assay is MOLT-4 leukemia. The conditions noted are these: 10 µM unless noted.
A further assay relates to CAKI-1 renal. The following applies: 10 µM unless noted.
The subject of another assay is A498 renal. The following applies: 10 µM unless noted.
The test system of the next assay is SN12C renal. The conditions noted are these: 10 µM unless noted.

Consider `COc1ccc(-c2nc(N)n(C(=S)Nc3ccccc3)n2)cc1`, for which the growth with HCT-15 colon was 102%; in the assay on HT29 colon it was 99.4%; in the assay on SNB-75 CNS, 70%; in the assay on SNB-19 CNS, 99.5%; in the assay on U251 CNS, 103%; in the assay on PC-3 prostate it was 92.3%. The growth is 94% in the assay on SK-MEL-5 melanoma; 98% with UACC-62 melanoma; 94.3% in the assay with LOX IMVI melanoma; 116% in the assay with SK-MEL-28 melanoma; 101% with SK-MEL-2 melanoma; 96.3% in the assay with EKVX NSCLC. For the same molecule, the growth in the assay on UO-31 renal was 74.2%; in the assay on TK-10 renal it was 113%; with ACHN renal, 97.9%; in the assay on CCRF-CEM leukemia, 98.7%; in the assay on MOLT-4 leukemia, 98.5%.

On to `COC(=O)c1ccc2[nH]c(O)c(C(=Nc3ccc(N(C)C(=O)CN4CCN(C)CC4)cc3)c3ccc4c(c3)OCO4)c2c1`, for which the growth was 8.49% (active) with HCT-15 colon; 4.28% (active) in the assay with HT29 colon; -1.84% (active) in the assay with SNB-75 CNS; 14% with SNB-19 CNS; 13.4% in the assay with U251 CNS; 19.3% with PC-3 prostate. Moreover, the growth in the assay with SK-MEL-5 melanoma is 10.1%; in the assay on UACC-62 melanoma, 31.8%; in the assay with LOX IMVI melanoma it was 6.8% (active); in the assay on SK-MEL-28 melanoma, 20.8%; in the assay with SK-MEL-2 melanoma, -36.7% (active); with EKVX NSCLC, 37.3%. The growth was 14.7% in the assay with UO-31 renal; -9.95% (active) in the assay with TK-10 renal; 8.02% (active) in the assay with ACHN renal; 4.52% (active) in the assay on CAKI-1 renal; -19.1% (active) with A498 renal; 4.01% (active) with CCRF-CEM leukemia. Moreover, the growth with MOLT-4 leukemia is 0.682% (active).

Take `Cn1c2ccccc2c2ccccc21`: the growth in the assay with HCT-15 colon was 107%; in the assay with HT29 colon, 104%; with SNB-75 CNS, 85.5%; with SNB-19 CNS, 98.3%; in the assay on U251 CNS, 96.5%; in the assay with PC-3 prostate it was 105%. Moreover, the growth was 105% in the assay on SK-MEL-5 melanoma; 101% with UACC-62 melanoma; 95.8% in the assay with LOX IMVI melanoma; 102% in the assay with SK-MEL-28 melanoma; 99.4% with SK-MEL-2 melanoma; 107% in the assay with SN12C renal. Moreover, the growth with UO-31 renal was 75%; in the assay with TK-10 renal it was 97.5%; in the assay with ACHN renal it was 105%; in the assay on CAKI-1 renal, 101%; in the assay on A498 renal, 115%; with CCRF-CEM leukemia it was 92.5%. Moreover, in the assay with MOLT-4 leukemia, the growth was 89.7%.

On to `O=C1/C(=N\c2cc(=O)[nH]n2S(=O)(=O)c2ccccc2)Nc2ccccc21`, for which the growth is 100% with HCT-15 colon; 109% in the assay on HT29 colon; 81.2% in the assay with SNB-75 CNS; 99.8% with SNB-19 CNS; 105% in the assay on U251 CNS; 87% in the assay on PC-3 prostate. Moreover, the growth in the assay with SK-MEL-5 melanoma was 98.6%; in the assay on UACC-62 melanoma it was 97.6%; in the assay with LOX IMVI melanoma, 92.4%; with SK-MEL-28 melanoma, 116%; in the assay with SK-MEL-2 melanoma, 102%; in the assay with EKVX NSCLC it was 101%. The growth with UO-31 renal was 70.8%; with TK-10 renal, 123%; with ACHN renal, 94.7%; in the assay with CAKI-1 renal, 84.8%; in the assay on A498 renal, 98.2%; in the assay with CCRF-CEM leukemia it was 98.4%. The growth with MOLT-4 leukemia is 102%.

As for `CC(=O)c1cc(Nc2cc(C)nc(N)n2)cc(C(C)=O)c1`, the growth was 111% with HCT-15 colon; 111% with HT29 colon; 90.3% in the assay on SNB-75 CNS; 102% in the assay on SNB-19 CNS; 101% in the assay on U251 CNS; 107% in the assay with PC-3 prostate. In addition, the growth with SK-MEL-5 melanoma was 100%; in the assay on UACC-62 melanoma, 93.7%; with LOX IMVI melanoma, 99.8%; in the assay on SK-MEL-28 melanoma, 111%; in the assay with SK-MEL-2 melanoma, 100%; in the assay on EKVX NSCLC it was 101%. Moreover, the growth was 92.7% in the assay with UO-31 renal; 94.8% in the assay on TK-10 renal; 102% in the assay on ACHN renal; 87% in the assay on CAKI-1 renal; 91.7% in the assay with A498 renal; 86.9% in the assay with CCRF-CEM leukemia. Moreover, in the assay with MOLT-4 leukemia, the growth is 91.2%.

`c1cc[c]([Bi]([c]2ccccc2)[c]2ccccc2)cc1`: the growth is 103% with HCT-15 colon; 112% with HT29 colon; 76.9% with SNB-75 CNS; 102% in the assay with SNB-19 CNS; 99.6% in the assay with U251 CNS; 85.2% with PC-3 prostate. In addition, the growth is 97.8% in the assay on SK-MEL-5 melanoma; 94.6% in the assay on UACC-62 melanoma; 98.6% in the assay on LOX IMVI melanoma; 102% in the assay with SK-MEL-28 melanoma; 116% in the assay with SK-MEL-2 melanoma; 97.1% with SN12C renal. The growth in the assay on UO-31 renal is 84.8%; in the assay on TK-10 renal, 94.6%; in the assay on ACHN renal, 105%; in the assay with CAKI-1 renal, 88.6%; in the assay on A498 renal, 89.3%; with CCRF-CEM leukemia it was 86.5%. For the same molecule, the growth in the assay on MOLT-4 leukemia was 108%.

On to `CCOc1ccc2nc3ccc(Cl)cc3nc2c1`, for which the growth was 97.1% with HCT-15 colon; 90.5% in the assay on HT29 colon; 108% in the assay with SNB-75 CNS; 97.7% in the assay on SNB-19 CNS; 96.4% in the assay on U251 CNS; 99.9% with PC-3 prostate. Besides, the growth was 67.1% in the assay with SK-MEL-5 melanoma; 79.4% with UACC-62 melanoma; 101% in the assay with LOX IMVI melanoma; 113% in the assay on SK-MEL-28 melanoma; 97.5% in the assay on SK-MEL-2 melanoma; 75% with EKVX NSCLC. Moreover, the growth was 100% in the assay with SN12C renal; 95.1% in the assay with TK-10 renal; 94.6% in the assay on ACHN renal; 124% with CAKI-1 renal; 83.3% with A498 renal; 50.8% with MOLT-4 leukemia.

`COc1ccc2oc(=O)cc(CN3C(=O)S/C(=C\c4ccc(Cl)cc4)C3=O)c2c1`: the growth was 92.3% in the assay with HCT-15 colon; 103% in the assay on HT29 colon; 98.7% with SNB-75 CNS; 99% with SNB-19 CNS; 101% in the assay with U251 CNS; 91.8% in the assay on PC-3 prostate. In addition, the growth in the assay on SK-MEL-5 melanoma was 101%; in the assay with UACC-62 melanoma, 83.1%; with LOX IMVI melanoma, 95.2%; with SK-MEL-28 melanoma, 101%; in the assay on SK-MEL-2 melanoma, 106%; in the assay with EKVX NSCLC, 93%. Moreover, the growth in the assay on TK-10 renal is 108%; in the assay with ACHN renal, 105%; in the assay on A498 renal, 106%; with CCRF-CEM leukemia, 86.5%; in the assay on MOLT-4 leukemia it was 89.2%.
